Experimental findings from paper PMC8384837, “Expanding the binding specificity for RNA recognition by a PUF domain” are described below.

Assay in all cases: yeast three-hybrid, YBZ-1, SC-Leu-His + 0.5 mM 3-AT, 4 days
Common to all, as to conditions: tags: N-Gal4 AD-HA kept; label: inside an RPR1-promoter hybrid RNA with tandem MS2 sites; ssRNA

The target in one assay is PUM1 PUF domain R5-SER (Homo sapiens, UniProt Q14671 828-1176, C1007S;R1008E;Q1011R). The method in brief:
(§1)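 The interaction score is the logarithmic change in variant frequency from input to selection. It uses log2, with a pseudocount of 1 for absent variants, and frequencies came from PCR-amplified, Illumina-sequenced repeat regions. The libraries were Pumilio-1 PUF domains randomized at the three base-contacting residues per repeat, co-expressed with matching RNA elements in strain YBZ-1 (LexA–MS2 coat fusion, HIS3 reporter). Plating lasted four days on SC-Leu (input) or SC-Leu-His + 0.5 mM 3-AT (selection).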

The next assay concerns the target PUM1 PUF domain R5-RSC (Homo sapiens, UniProt Q14671 828-1176, C1007R;R1008S;Q1011C). The method in brief:
as §1

The next assay addresses PUM1 PUF domain R5-AKR (Homo sapiens, UniProt Q14671 828-1176, C1007A;R1008K;Q1011R). The method in brief:
as §1

The target in a further assay is PUM1 PUF domain R3-RIS (Homo sapiens, UniProt Q14671 828-1176, C935R;R936I;Q939S). The method in brief:
as §1

The next assay concerns the target PUM1 PUF domain R5-DFT (Homo sapiens, UniProt Q14671 828-1176, C1007D;R1008F;Q1011T). The method in brief:
as §1

The next assay concerns the target PUM1 PUF domain R5-SVS (Homo sapiens, UniProt Q14671 828-1176, C1007S;R1008V;Q1011S). The method in brief:
as §1

The target of another assay is PUM1 PUF domain R5-DHA (Homo sapiens, UniProt Q14671 828-1176, C1007D;R1008H;Q1011A). The method in brief: as §1
Another assay has as its target PUM1 PUF domain R3-AKE (Homo sapiens, UniProt Q14671 828-1176, C935A;R936K;Q939E). The method in brief: as §1
Another assay addresses PUM1 PUF domain R8-KYT (Homo sapiens, UniProt Q14671 828-1176, N1122K;Q1126T). The method in brief: as §1
The target in the next assay is PUM1 PUF domain R8-KRN (Homo sapiens, UniProt Q14671 828-1176, N1122K;Y1123R;Q1126N). The method in brief:
as §1

A further assay has as its target PUM1 PUF domain R5-PGY (Homo sapiens, UniProt Q14671 828-1176, C1007P;R1008G;Q1011Y). The method in brief: as §1
The target of a further assay is T1, PUM1 PUF domain R6-VFA (Homo sapiens, UniProt Q14671 828-1176, N1043V;Y1044F;Q1047A).
T1 sequence: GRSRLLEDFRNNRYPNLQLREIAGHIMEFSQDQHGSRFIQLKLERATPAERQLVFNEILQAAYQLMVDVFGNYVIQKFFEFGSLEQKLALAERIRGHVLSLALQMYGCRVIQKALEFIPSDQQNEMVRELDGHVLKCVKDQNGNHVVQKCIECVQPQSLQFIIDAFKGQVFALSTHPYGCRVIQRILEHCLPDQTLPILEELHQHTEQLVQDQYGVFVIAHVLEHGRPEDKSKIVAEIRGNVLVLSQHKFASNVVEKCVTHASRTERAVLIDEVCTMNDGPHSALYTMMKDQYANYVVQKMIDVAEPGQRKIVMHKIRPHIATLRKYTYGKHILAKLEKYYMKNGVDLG
The method in brief:
as §1

Another assay has as its target PUM1 PUF domain R4-HRG (Homo sapiens, UniProt Q14671 828-1176, N971H;H972R;Q975G). The method in brief: as §1
The target of the next assay is PUM1 PUF domain R8-RNR (Homo sapiens, UniProt Q14671 828-1176, N1122R;Y1123N;Q1126R). The method in brief: as §1
Another assay addresses PUM1 PUF domain R8-RFG (Homo sapiens, UniProt Q14671 828-1176, N1122R;Y1123F;Q1126G). The method in brief:
as §1

A further assay addresses PUM1 PUF domain R8-THR (Homo sapiens, UniProt Q14671 828-1176, N1122T;Y1123H;Q1126R). The method in brief: as §1
Another assay has as its target PUM1 PUF domain R8-PFW (Homo sapiens, UniProt Q14671 828-1176, N1122P;Y1123F;Q1126W). The method in brief: as §1
Another assay has as its target PUM1 PUF domain R4-TNQ (Homo sapiens, UniProt Q14671 828-1176, N971T;H972N). The method in brief:
as §1

The next assay has as its target PUM1 PUF domain R4-NNW (Homo sapiens, UniProt Q14671 828-1176, H972N;Q975W). The method in brief: as §1
Another assay concerns the target PUM1 PUF domain R1-HMR (Homo sapiens, UniProt Q14671 828-1176, S863H;R864M;Q867R). The method in brief: as §1

On to “GGCUAGAACUAGUGGAUCCCCCGGCGCCCGGCGGCUCGAGCCCGGGUAAGUGUCAAUAGUCUGCAUGCCGCCGGGCGCCAUGCCUGCAGGUCGACUCUAGAAAACAUG”, for which the binding signal was 3.79 log2 enrichment (interaction score) with PUM1 PUF domain R5-SER, 3.02 log2 enrichment (interaction score) with PUM1 PUF domain R5-RSC and 5.56 log2 enrichment (interaction score) with PUM1 PUF domain R5-AKR.

Turning to “GGCUAGAACUAGUGGAUCCCCCGGCGCCCGGCGGCUCGAGCCCGGGUAAGUGUAAUUAGUCUGCAUGCCGCCGGGCGCCAUGCCUGCAGGUCGACUCUAGAAAACAUG”, the binding signal in the assay with PUM1 PUF domain R3-RIS is 3.36 log2 enrichment (interaction score).

Consider “GGCUAGAACUAGUGGAUCCCCCGGCGCCCGGCGGCUCGAGCCCGGGUAAGUGUGAAUAGUCUGCAUGCCGCCGGGCGCCAUGCCUGCAGGUCGACUCUAGAAAACAUG”, for which the binding signal in the assay with PUM1 PUF domain R5-DFT is 3.29 log2 enrichment (interaction score); with PUM1 PUF domain R5-SVS it was 3.48 log2 enrichment (interaction score); with PUM1 PUF domain R5-DHA, 2.38 log2 enrichment (interaction score).

Consider “GGCUAGAACUAGUGGAUCCCCCGGCGCCCGGCGGCUCGAGCCCGGGUAAGUGUUAAUAGUCUGCAUGCCGCCGGGCGCCAUGCCUGCAGGUCGACUCUAGAAAACAUG”, for which the binding signal in the assay with PUM1 PUF domain R5-RSC is 3.18 log2 enrichment (interaction score); in the assay with PUM1 PUF domain R5-DHA, 4.01 log2 enrichment (interaction score).

Consider “GGCUAGAACUAGUGGAUCCCCCGGCGCCCGGCGGCUCGAGCCCGGGUAAGUGUAAGUAGUCUGCAUGCCGCCGGGCGCCAUGCCUGCAGGUCGACUCUAGAAAACAUG”, for which the figures for the binding signal with PUM1 PUF domain R3-AKE and with PUM1 PUF domain R3-RIS were 2.98 log2 enrichment (interaction score) and 3.17 log2 enrichment (interaction score), respectively.

Consider “GGCUAGAACUAGUGGAUCCCCCGGCGCCCGGCGGCUCGAGCCCGGGUAAGUGUAAAUAGUCUGCAUGCCGCCGGGCGCCAUGCCUGCAGGUCGACUCUAGAAAACAUG”, for which the binding signal with PUM1 PUF domain R8-KYT was 2.68 log2 enrichment (interaction score); in the assay with PUM1 PUF domain R8-KRN it was 2.98 log2 enrichment (interaction score); in the assay with PUM1 PUF domain R5-PGY, 4.47 log2 enrichment (interaction score); in the assay with PUM1 PUF domain R6-VFA it was 2.89 log2 enrichment (interaction score); in the assay with PUM1 PUF domain R4-HRG, 3.06 log2 enrichment (interaction score); in the assay with PUM1 PUF domain R8-RNR, 0.57 log2 enrichment (interaction score). The binding signal with PUM1 PUF domain R8-RFG is 4.85 log2 enrichment (interaction score); with PUM1 PUF domain R8-THR, 2.7 log2 enrichment (interaction score).

For the sequence “GGCUAGAACUAGUGGAUCCCCCGGCGCCCGGCGGCUCGAGCCCGGGUAAGCGUAAAUAGUCUGCAUGCCGCCGGGCGCCAUGCCUGCAGGUCGACUCUAGAAAACAUG”, the binding signal with PUM1 PUF domain R8-KYT is 2.81 log2 enrichment (interaction score); with PUM1 PUF domain R8-RNR, 2.37 log2 enrichment (interaction score); with PUM1 PUF domain R8-RFG, 6.69 log2 enrichment (interaction score); with PUM1 PUF domain R8-PFW, 3.6 log2 enrichment (interaction score); in the assay with PUM1 PUF domain R8-THR, 3.22 log2 enrichment (interaction score).

As to “GGCUAGAACUAGUGGAUCCCCCGGCGCCCGGCGGCUCGAGCCCGGGUAAGUGAAAAUAGUCUGCAUGCCGCCGGGCGCCAUGCCUGCAGGUCGACUCUAGAAAACAUG”, the binding signal in the assay with PUM1 PUF domain R6-VFA is 6.94 log2 enrichment (interaction score).

For “GGCUAGAACUAGUGGAUCCCCCGGCGCCCGGCGGCUCGAGCCCGGGUAAGUGUAUAUAGUCUGCAUGCCGCCGGGCGCCAUGCCUGCAGGUCGACUCUAGAAAACAUG”, the binding signal in the assay with PUM1 PUF domain R4-TNQ is 4.92 log2 enrichment (interaction score); with PUM1 PUF domain R4-HRG, 2.71 log2 enrichment (interaction score).

In the case of “GGCUAGAACUAGUGGAUCCCCCGGCGCCCGGCGGCUCGAGCCCGGGUAAGUGUACAUAGUCUGCAUGCCGCCGGGCGCCAUGCCUGCAGGUCGACUCUAGAAAACAUG”, the figures for the binding signal in the assay with PUM1 PUF domain R4-HRG and in the assay with PUM1 PUF domain R4-NNW were 2.09 log2 enrichment (interaction score) and 4.15 log2 enrichment (interaction score), respectively.

Consider “GGCUAGAACUAGUGGAUCCCCCGGCGCCCGGCGGCUCGAGCCCGGGUAAGUGUAAAUCGUCUGCAUGCCGCCGGGCGCCAUGCCUGCAGGUCGACUCUAGAAAACAUG”, for which, in the assay with PUM1 PUF domain R1-HMR, the binding signal was 3.35 log2 enrichment (interaction score).
